pPAFAH inh – pPAFAH enzyme inhibitors, primary screen, biochemical, fluorescence polarization, human; Platelet-activating factor acetylhydrolase (Homo sapiens), Q13093; inhibition, % at 3.39 µM; AID 463082, 2010; 1.5% of 330,000 active; recombinant pPAFAH, FP-rhodamine probe fluorescence polarization;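 active = inhibition above the mean inhibition across the screen plus 3 SD, cut at about 25% in these data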;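 note: inhibitors block binding of the rhodamine activity-based probe so polarization drops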
LYPLA2 counter – LYPLA2 inhibitors, primary screen, counter-screen for PME1 inhibitor project, biochemical, fluorescence polarization, FP-Rh probe ABPP | inhibition, % at 5.9 µM | AID 2177, 2009 | recombinant LYPLA2 | 0.38% of 320,000 active | Acyl-protein thioesterase 2 (Homo sapiens), O95372;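 active = inhibition above the screen-wide mean plus 3 SD, limit set per campaign, cut at about 26% in these data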
Target sequence (O95372 whole entry, looked up): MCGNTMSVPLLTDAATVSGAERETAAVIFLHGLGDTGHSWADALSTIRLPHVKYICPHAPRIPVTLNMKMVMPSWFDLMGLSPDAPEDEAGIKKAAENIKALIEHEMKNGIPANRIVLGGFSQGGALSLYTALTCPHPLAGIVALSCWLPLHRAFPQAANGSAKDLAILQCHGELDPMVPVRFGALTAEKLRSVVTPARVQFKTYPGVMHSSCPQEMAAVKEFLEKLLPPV
LYPLA1 counter – LYPLA1 inhibitors, primary screen, counter-screen for PME1 inhibitor project, biochemical, fluorescence polarization, FP-Rh probe ABPP. Acyl-protein thioesterase 1 (Homo sapiens), O75608. recombinant LYPLA1. inhibition, % at 5.9 µM. 0.16% of 320,000 active;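 active = inhibition above the mean of all tested compounds plus 3 SD, set per campaign, cut at about 14% in these data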;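 note: inhibitors block serine hydrolase probe labeling of LYPLA1 so polarization falls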
PAFAH2 FP inh – PAFAH2 enzyme inhibitors, primary screen, biochemical, fluorescence polarization, human | Platelet-activating factor acetylhydrolase 2, cytoplasmic (Homo sapiens), Q99487 | recombinant PAFAH2, FP-rhodamine activity probe | inhibition, % at 3.39 µM | 0.99% of 340,000 active | AID 492956, 2010;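 active = inhibition above the mean over all tested compounds plus 3 SD, cut at about 30% in these data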;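 note: inhibitors block probe labeling of enzyme so polarization drops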
PAFAH1B2 inh – PAFAH1B2 enzyme inhibitors, primary screen, biochemical, fluorescence polarization, human | Platelet-activating factor acetylhydrolase IB subunit alpha2 (Homo sapiens), P68402 | recombinant PAFAH1B2, FP-rhodamine activity probe | inhibition, % at 3.39 µM | 1.2% of 340,000 active | AID 492953, 2010;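 active = inhibition above the mean of all tested compounds plus 3 SD, cut at about 24% in these data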
PAFAH1B3 inh – PAFAH1B3 enzyme inhibitors, primary screen, biochemical, fluorescence polarization, human | recombinant PAFAH1B3, FP-rhodamine probe | 0.28% of 340,000 active | Platelet-activating factor acetylhydrolase IB subunit alpha1 (Homo sapiens), Q15102 | inhibition, % at 3.39 µM;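 active = inhibition above the screen-wide average of all tested compounds plus 3 SD, cut at about 25% in these data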
Target sequence (Q15102 whole entry, looked up): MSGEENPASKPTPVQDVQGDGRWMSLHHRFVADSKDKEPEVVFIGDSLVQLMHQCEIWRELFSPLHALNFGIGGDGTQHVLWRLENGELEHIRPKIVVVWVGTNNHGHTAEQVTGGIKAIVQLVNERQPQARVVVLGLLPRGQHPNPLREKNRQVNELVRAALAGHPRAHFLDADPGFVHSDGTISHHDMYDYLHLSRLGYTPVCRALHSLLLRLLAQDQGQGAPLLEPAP
PAFAH2 confirm – PAFAH2 enzyme inhibitors, confirmation, biochemical, fluorescence polarization, human | inhibition, % at 3.39 µM | recombinant PAFAH2, FP-rhodamine activity probe | shares compounds with PAFAH2 FP inh | 65% of 2,300 active;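 active = mean inhibition over three repeats above a set limit taken from the earlier primary screen, cut at about 30% in these data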;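 note: inhibitor blocks binding of rhodamine activity probe so polarization falls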
Of the large screens only hits and unclear results are named; the others gave an inactive call (follow-up assays come after a bar, where shown). An excerpt weighted towards active compounds, which were near 2.9% of everything screened.

O=C(COC(=O)c1ccc2c(c1)OCCO2)NCCC1=CCCCC1	PAFAH2 FP inh 58 | PAFAH2 confirm 47
CSc1ccc(/C=C/C(=O)OCC(=O)NC2CC2)cc1	PAFAH2 FP inh 56.7 | PAFAH2 confirm 48.0
O=C(c1ccc2c(=O)n(Cc3ccccc3)c(=S)[nH]c2c1)N1CCOCC1	none
O=C(COC(=O)c1n[nH]c2ccccc12)Nc1ccccc1	PAFAH2 FP inh 76 | PAFAH2 confirm 67
CCN(CC)S(=O)(=O)c1ccc(O)c(NC(=O)CN2CCc3ccccc3C2)c1	PAFAH2 FP inh 56 | PAFAH2 confirm 56
O=C(O)/C(=C\c1ccc(Cl)c([N+](=O)[O-])c1)c1ccc(S(=O)(=O)N2CCCCC2)s1	PAFAH2 FP inh 31.8 | PAFAH2 confirm inactive
CC(C)CN(C(=O)CN1CCN(c2ccc([N+](=O)[O-])cc2)CC1)c1c(N)n(CC(C)C)c(=O)[nH]c1=O	none
CC(C)C[C@H](NC(=O)c1nc[nH]c1C(=O)NC1CCNCC1)C(=O)OC(C)(C)C	none
O=C(COC(=O)c1ccc(O)cc1)Nc1ccccc1-c1ccccc1	PAFAH2 FP inh 46.3 | PAFAH2 confirm 38.7
O=C(COC(=O)c1cccc(S(=O)(=O)N2CCOCC2)c1)Nc1ccc(Cl)cn1	PAFAH2 FP inh 64 | PAFAH2 confirm 47
COc1ccc(C(=O)N/N=C/c2ccc(OC)c(COc3ccc(F)cc3)c2)cc1	none
O=Cc1ccc(OC(=O)CCCCC(=O)Oc2ccc(C=O)cc2)cc1	PAFAH2 FP inh 34 | PAFAH2 confirm inactive
O=C(COC(=O)c1cccc(F)c1)Nc1ccc(Cl)cn1	none (no result: LYPLA2 counter, LYPLA1 counter)
Cn1cccc1CNC(=O)Nc1ccccc1	none
Nc1cc(C(=O)OCC(=O)NC(c2ccccc2)c2ccccc2)ccc1Cl	none
Cc1ccc(NCC(=O)N/N=C/c2ccncc2)cc1	none
Cc1cccc(N2NC(=O)/C(=C/c3ccc(-c4ccc(Cl)c(C(=O)O)c4)o3)C2=O)c1	PAFAH2 FP inh 32.4 (no result: pPAFAH inh, LYPLA2 counter, LYPLA1 counter) | PAFAH2 confirm inactive
CCOC(=O)C1(C)C=C(Nc2ccc(OC)cc2)C(=O)N1c1ccc(OC)cc1 (stereo unspecified)	none
O=C1CSC(=S)N1N=Cc1c(O)ccc2ccccc12	PAFAH2 FP inh 42 (no result: pPAFAH inh, LYPLA2 counter, LYPLA1 counter) | PAFAH2 confirm 34
CC(=O)Nc1ccc(NC(=O)C(C)O/N=C/c2cccc([N+](=O)[O-])c2)cc1 (stereo unspecified)	PAFAH2 FP inh 30 | PAFAH2 confirm inactive
Cc1sc2nc(CN3CCOCC3)nc(N3CCOCC3)c2c1C	none
CC(=O)Nc1ccc(C(=O)OCc2ccc(F)cc2Cl)cc1	none
O=C(COC(=O)/C=C/c1cccs1)Nc1ccc(F)cc1	PAFAH2 FP inh 82 | PAFAH2 confirm 82
O=C(COC(=O)/C=C/c1ccc(Cl)cc1)NC1CCCCCC1	PAFAH2 FP inh 79.1 | PAFAH2 confirm 71.0
Cc1cc(O)c(/C=N/Nc2cccc(Cl)c2)c(=O)o1	PAFAH2 FP inh 38 | PAFAH2 confirm 30
CCN(CC)CCNC(=O)c1ccc(NC(=O)c2cc(S(=O)(=O)N3CCCCC3)ccc2C)cc1	none
O=C(COC(=O)c1cc(S(=O)(=O)N2CCOCC2)ccc1O)Nc1ccc2c(c1)OCO2	PAFAH2 FP inh 42 (no result: LYPLA2 counter, LYPLA1 counter) | PAFAH2 confirm 32
CCC(=O)Nc1ccc(C(=O)OCc2ccc(Cl)c(Cl)c2)cc1	PAFAH2 FP inh 36 | PAFAH2 confirm 47
O=C(N1CCCC1)C12CC3CC(CC(C3)C1)C2	none
Cc1nn(C)c(C)c1NS(=O)(=O)c1ccc(N2CCCC2=O)cc1	none
Cc1ccc(NC(=O)CSc2ccc(S(=O)(=O)N3CCCC3)cn2)cc1F	none
CCOC(=O)C1(CCCc2ccccc2)CCN(C(=O)CCc2cnn(C)c2)CC1	none

Bioassay records deposited in PubChem BioAssay by The Scripps Research Institute Molecular Screening Center.
